In PubChem BioAssay (NCATS):
Unmarked numbers belong to inactive results. Results filed as inconclusive are left out. Activity calls are given as the source filed them. Unless noted, calls follow the shape of the dose curve; as a rule, active = well fitted curve in the direction sought with a large enough effect; inconclusive = small, poorly fitted or top-dose-only effect, or another doubt; inactive = no such curve, though single readings can be large; an effect the other way counts as inactive or inconclusive.

Experiments:
[1] = molecular target: Lysosomal acid glucosylceramidase (Homo sapiens) (UniProt P04062); assay: Glucocerebrosidase-p2 (AID 348; in the data active = potency below about 10 µM; also: potency is read from the fitted curve at half-maximal effect); conditions: purified GBA, blue fluorogenic substrate, 40 min
Sequence of Lysosomal acid glucosylceramidase (Homo sapiens) (P04062 whole entry, looked up): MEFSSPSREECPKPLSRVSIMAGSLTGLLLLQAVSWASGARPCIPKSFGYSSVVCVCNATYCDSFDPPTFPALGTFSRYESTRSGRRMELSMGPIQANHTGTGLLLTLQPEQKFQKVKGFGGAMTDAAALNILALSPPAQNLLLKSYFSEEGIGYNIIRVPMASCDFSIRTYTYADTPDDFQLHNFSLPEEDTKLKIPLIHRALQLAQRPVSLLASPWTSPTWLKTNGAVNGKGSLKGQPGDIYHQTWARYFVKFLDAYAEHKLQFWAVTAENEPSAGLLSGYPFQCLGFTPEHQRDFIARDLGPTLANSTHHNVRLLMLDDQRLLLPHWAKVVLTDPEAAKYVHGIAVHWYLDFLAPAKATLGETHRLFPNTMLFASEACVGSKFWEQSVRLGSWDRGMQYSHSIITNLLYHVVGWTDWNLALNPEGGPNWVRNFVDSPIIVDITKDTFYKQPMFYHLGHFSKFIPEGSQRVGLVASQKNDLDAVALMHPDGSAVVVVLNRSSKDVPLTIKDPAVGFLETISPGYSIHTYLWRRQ
Procedure, shortened: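 Normal human glucocerebrosidase (0.2 nM) with blue fluorogenic substrate (80 uM final) in citrate/phosphate pH 5.9 with 10mM sodium taurocholate, 0.01% tween-20; 40 min RT, NaOH/glycine stop; fluorescence Ex 365/Em 440; AC50 from a titration from 0.6 nM upwards.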

[2] = AP1 Signaling Pathway (AID 357; active = well fitted curve in either direction with a large enough effect, not every such curve was filed as active; also: % is scaled to controls: 0 for no effect and ±100 for the full control effect); conditions: ME-180 AP-1-bla reporter, EGF-induced, beta-lactamase ratio, 5 h; at 7.69 µM (top of the series) unless noted
Procedure, shortened: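 ME-180 cells with beta-lactamase reporter under AP-1 response element, stimulated with EC50 EGF; compounds tested in titration series, 5 h at 37 °C. CCF4 substrate added 2.5 h at room temperature; 460/530 nm emission ratio gave %activity and AC50.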

[3] = molecular target: Cytochrome P450 1A2 (Homo sapiens) (UniProt P05177); assay: p450-cyp1a2 (AID 410; calls by dose curve; also: potency is read from the fitted curve at half-maximal effect); conditions: recombinant CYP1A2, luciferin-ME demethylation, luminescence; series mostly up to 57 µM
Sequence of Cytochrome P450 1A2 (Homo sapiens) (P05177 whole entry, looked up): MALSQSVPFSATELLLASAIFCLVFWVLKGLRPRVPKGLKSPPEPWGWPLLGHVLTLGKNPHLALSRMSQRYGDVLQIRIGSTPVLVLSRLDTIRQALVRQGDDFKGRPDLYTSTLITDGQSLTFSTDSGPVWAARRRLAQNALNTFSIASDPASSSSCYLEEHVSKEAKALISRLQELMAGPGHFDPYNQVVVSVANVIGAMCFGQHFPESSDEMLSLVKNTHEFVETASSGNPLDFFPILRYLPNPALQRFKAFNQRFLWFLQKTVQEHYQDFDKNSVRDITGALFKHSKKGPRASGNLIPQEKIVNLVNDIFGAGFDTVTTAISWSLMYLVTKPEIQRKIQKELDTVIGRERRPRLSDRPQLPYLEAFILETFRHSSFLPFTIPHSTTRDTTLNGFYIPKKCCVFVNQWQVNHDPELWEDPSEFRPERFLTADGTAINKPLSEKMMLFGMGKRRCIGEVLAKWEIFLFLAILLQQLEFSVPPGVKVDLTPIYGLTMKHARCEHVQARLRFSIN
Procedure, shortened: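 O-Demethylation of luciferin 6' methyl ether by human CYP1A2 is monitored as luciferase luminescence. Substrate sits at Km (100uM); enzyme is 20nM. Values are scaled to 57 uM furafylline as maximal inhibition.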

[4] = NFAT Signaling Pathway (AID 444; active = well fitted curve in either direction with a large enough effect, not every such curve was filed as active;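 also: carbachol stimulus at about its EC50 of 1 µM final; % is scaled to controls: 0 for no effect and ±100 for the full control effect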); conditions: Jurkat NFAT-bla M1, carbachol, beta-lactamase ratio, 5 h; at 7.69 µM (top of the series) unless noted
Procedure, shortened: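 Jurkat cells with NFAT-driven β-lactamase reporter and co-expressed M1 receptor, stimulated with carbachol (final 1 uM, ~EC50), compound titration, 5 h at 37 °C. CCF4 loaded 1 h at RT; 460/530 nm ratio gave %activity and AC50.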

[5] = Stat Signaling Pathway (AID 446; active = well fitted curve in either direction with a large enough effect, not every such curve was filed as active;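 also: ME-180 cervical cancer cells given 40 pM IL-6 alongside compound; SIE-controlled beta-lactamase reporter measured as 460/530 nm FRET emission ratio; % is scaled to controls: 0 for no effect and ±100 for the full control effect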); conditions: ME-180 SIE beta-lactamase reporter, IL-6 stimulated, 5 h; at 7.69 µM (top of the series) unless noted
Procedure, shortened: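 FRET read-out (405 nm excitation, 460/530 nm emission) of a beta-lactamase reporter under a STAT-inducible element in ME-180 cervical carcinoma cells. Cells with compound receive 40 pM IL-6 for 5 h. Values are normalised to AC90 stimulation and AC90 JAK-inhibitor controls.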

[6] = molecular target: Glucocorticoid receptor (Homo sapiens) (UniProt P04150); assay: GR-GFP Redistribution (AID 450;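 active = compounds whose dose series gives a full or clear partial fitted curve of increased nuclear translocation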; also: potency is read from the fitted curve at half-maximal effect); conditions: U2OS GR-GFP nuclear translocation, laser cytometry, 2 h
Sequence of Glucocorticoid receptor (Homo sapiens) (P04150 whole entry, looked up, the tested form may be a part): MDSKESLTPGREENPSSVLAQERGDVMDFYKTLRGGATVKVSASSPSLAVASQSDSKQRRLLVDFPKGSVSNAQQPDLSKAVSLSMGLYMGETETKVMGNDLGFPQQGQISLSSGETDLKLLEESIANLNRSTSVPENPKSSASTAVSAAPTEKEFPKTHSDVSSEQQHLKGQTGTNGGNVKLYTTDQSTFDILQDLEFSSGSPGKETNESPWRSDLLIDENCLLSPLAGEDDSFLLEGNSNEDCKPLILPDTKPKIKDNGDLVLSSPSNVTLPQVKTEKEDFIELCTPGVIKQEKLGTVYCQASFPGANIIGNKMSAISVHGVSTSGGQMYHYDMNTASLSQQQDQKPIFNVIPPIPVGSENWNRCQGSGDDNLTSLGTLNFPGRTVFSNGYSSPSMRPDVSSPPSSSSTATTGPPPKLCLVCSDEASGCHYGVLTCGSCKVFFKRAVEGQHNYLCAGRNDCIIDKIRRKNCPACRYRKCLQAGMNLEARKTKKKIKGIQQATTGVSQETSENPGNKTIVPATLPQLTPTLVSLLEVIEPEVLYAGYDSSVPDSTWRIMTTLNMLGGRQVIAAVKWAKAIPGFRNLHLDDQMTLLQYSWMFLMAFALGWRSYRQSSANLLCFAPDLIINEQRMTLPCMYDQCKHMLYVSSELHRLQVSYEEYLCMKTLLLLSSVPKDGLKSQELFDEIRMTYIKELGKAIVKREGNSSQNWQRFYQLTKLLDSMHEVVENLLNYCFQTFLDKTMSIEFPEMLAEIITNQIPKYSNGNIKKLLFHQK

[7] = molecular target: Glucocorticoid receptor (Homo sapiens) (UniProt P04150); assay: GR-EFC Redistribution (AID 451; calls by dose curve; also: potency is read from the fitted curve at half-maximal effect); conditions: CHO-K1 GR-EFC translocation, beta-gal luminescence, 2 h
Procedure, shortened: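 CHO-K1 cells expressing nuclear EA and GR-ED fragments of b-gal; compounds titrated up to 46 uM final, 2 h at 37 C. GR nuclear translocation read as complemented b-gal luminescence after 1 h RT detection.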

[8] = molecular target: 3',5'-cyclic-AMP phosphodiesterase 4B (Homo sapiens) (UniProt Q07343); assay: qHTS Assay for Inhibitors of PDE-IV (AID 607; active = well fitted activation curve with a large enough effect in the main read-out, with a control signal flat, not every such curve was filed as active; also: potency is read from the fitted curve at half-maximal effect); conditions: HEK293 ACTOne CNG channel cells, membrane potential fluorescence; series mostly up to 22.9 µM
Sequence of 3',5'-cyclic-AMP phosphodiesterase 4B (Homo sapiens) (Q07343 whole entry, looked up): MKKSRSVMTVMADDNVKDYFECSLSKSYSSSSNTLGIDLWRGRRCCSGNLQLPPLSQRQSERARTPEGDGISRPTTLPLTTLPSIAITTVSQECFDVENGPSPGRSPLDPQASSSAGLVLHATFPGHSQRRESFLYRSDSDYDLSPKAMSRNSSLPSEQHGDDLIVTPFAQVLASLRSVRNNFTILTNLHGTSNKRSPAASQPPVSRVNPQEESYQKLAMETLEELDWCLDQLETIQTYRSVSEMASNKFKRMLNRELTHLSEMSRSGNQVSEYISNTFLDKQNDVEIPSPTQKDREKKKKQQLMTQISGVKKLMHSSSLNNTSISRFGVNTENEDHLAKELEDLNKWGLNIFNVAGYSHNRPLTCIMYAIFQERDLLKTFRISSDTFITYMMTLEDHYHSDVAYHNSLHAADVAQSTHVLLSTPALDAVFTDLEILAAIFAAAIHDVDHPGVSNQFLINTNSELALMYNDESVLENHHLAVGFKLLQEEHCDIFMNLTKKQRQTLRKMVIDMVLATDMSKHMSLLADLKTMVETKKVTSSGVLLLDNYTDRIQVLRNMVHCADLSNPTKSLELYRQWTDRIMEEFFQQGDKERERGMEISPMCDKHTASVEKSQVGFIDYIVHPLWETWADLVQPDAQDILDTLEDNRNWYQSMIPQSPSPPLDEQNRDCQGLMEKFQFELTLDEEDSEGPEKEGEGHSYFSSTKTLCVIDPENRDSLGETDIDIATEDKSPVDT
Procedure, shortened: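 Cell-based read-out of cAMP via a modified cyclic nucleotide-gated channel and membrane potential dye (535/590 nm) in HEK293 cells expressing PDE4 endogenously. Compounds tested up to 22.9 uM final; 100 uM RO 20-1724 reference.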

[9] = molecular target: Cytochrome P450 3A4 (Homo sapiens) (UniProt P08684); assay: qHTS Assay for Inhibitors and Substrates of Cytochrome P450 3A4 (AID 884); conditions: recombinant CYP3A4, Luciferin-PPXE luminescence; series mostly up to 57.1 µM; also: potency is read from the fitted curve at half-maximal effect; nearly all actives have a fitted effect of over 50% in size
Sequence of Cytochrome P450 3A4 (Homo sapiens) (P08684 whole entry, looked up): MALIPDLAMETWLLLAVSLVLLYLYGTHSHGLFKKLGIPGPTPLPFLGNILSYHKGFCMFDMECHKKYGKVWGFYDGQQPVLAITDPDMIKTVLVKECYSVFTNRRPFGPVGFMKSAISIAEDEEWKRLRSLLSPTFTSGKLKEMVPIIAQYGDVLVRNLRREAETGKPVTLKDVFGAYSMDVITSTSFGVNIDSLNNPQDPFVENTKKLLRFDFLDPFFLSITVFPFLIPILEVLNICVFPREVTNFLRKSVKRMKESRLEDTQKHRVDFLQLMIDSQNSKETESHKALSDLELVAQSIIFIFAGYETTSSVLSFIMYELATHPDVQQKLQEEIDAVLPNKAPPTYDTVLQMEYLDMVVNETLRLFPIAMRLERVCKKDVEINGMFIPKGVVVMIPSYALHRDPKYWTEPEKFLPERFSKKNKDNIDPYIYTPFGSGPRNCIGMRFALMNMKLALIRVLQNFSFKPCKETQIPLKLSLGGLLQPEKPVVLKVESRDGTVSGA
Procedure, shortened: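 Luminescent readout of luciferin produced by CYP3A4 (20 nM) dealkylation of Luciferin-PPXE, 25 uM (its KM). NADPH-driven reaction ran 60 min at RT after 10 min compound preincubation; data scaled to 57 uM ketoconazole as 100% inhibition.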

[10] = molecular target: Cytochrome P450 3A4 (Homo sapiens) (UniProt P08684); assay: qHTS Assay for Activators of Cytochrome P450 3A4 (AID 885); conditions: recombinant CYP3A4, Luciferin-PPXE luminescence, 60 min; series mostly up to 57.1 µM; also: nearly all actives have a fitted effect of over 65% in size
Procedure, shortened: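 Luminescent readout of luciferin formed from 25 uM Luciferin-PPXE (KM level) by 20 nM CYP3A4 in 200 mM KPO4, with 60 min NADPH-driven reaction at room temperature after 10 min compound exposure. Ketoconazole (57 uM) defined 100% inhibition.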

[11] = molecular target: Dual specificity protein kinase CLK4 (Homo sapiens) (UniProt Q9HAZ1); assay: qHTS Assay for Inhibitors of CDC-like Kinase 4 (Kinase-Glo Assay) (AID 1770); conditions: recombinant Clk4, Kinase-Glo ATP depletion luminescence; series mostly up to 66.7 µM; also: nearly all actives have a fitted effect of over 65% in size; also: potency is read from the fitted curve at half-maximal effect
Sequence of Dual specificity protein kinase CLK4 (Homo sapiens) (Q9HAZ1 whole entry, looked up): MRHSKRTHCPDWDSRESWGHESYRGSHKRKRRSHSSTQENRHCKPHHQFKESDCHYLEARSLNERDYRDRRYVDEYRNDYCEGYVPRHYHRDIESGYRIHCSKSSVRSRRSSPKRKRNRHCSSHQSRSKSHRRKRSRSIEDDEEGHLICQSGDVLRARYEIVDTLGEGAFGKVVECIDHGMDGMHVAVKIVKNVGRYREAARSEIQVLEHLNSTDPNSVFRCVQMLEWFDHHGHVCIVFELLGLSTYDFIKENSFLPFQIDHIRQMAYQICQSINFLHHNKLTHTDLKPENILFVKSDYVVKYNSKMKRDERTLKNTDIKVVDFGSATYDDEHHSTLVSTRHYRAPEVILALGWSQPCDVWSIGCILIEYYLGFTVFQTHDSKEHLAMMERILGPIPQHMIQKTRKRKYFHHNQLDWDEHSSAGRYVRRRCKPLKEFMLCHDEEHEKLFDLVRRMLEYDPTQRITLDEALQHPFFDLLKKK
Procedure, shortened: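 Inhibition was judged from remaining ATP, measured by Ultra-Glo luciferase bioluminescence after Clk4 (25 nM) had acted on RS peptide at 1 uM ATP for 4.5 hours, room temperature.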

[12] = molecular target: Dual specificity protein kinase CLK4 (Homo sapiens) (UniProt Q9HAZ1); assay: qHTS Assay for Inhibitors of CDC-like Kinase 4 (ADP-Glo Assay) (AID 1771); conditions: recombinant CLK4, ADP-Glo luminescence; series mostly up to 80 µM; also: nearly all actives have a fitted effect of over 70% in size; also: potency is read from the fitted curve at half-maximal effect
Procedure, shortened: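 Compounds are pin-transferred onto substrate mix (100 uM RS peptide, 1 uM ATP), then 25 nM Clk4 is added. After 1 hr at room temperature, ADP-Glo reagent runs 45 min, detection reagent 30 min, then luminescence is read.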

[13] = molecular target: Dual specificity protein kinase CLK4 (Homo sapiens) (UniProt Q9HAZ1); assay: qHTS Assay for Inhibitors of CDC-like Kinase 4 (ADP-FP Assay) (AID 1795); conditions: Transcreener ADP fluorescence polarization; series mostly up to 50 µM; also: nearly all actives have a fitted effect of over 60% in size; also: potency is read from the fitted curve at half-maximal effect
Procedure, shortened: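 Inhibition of ADP formation by 6.25 nM Clk4 is measured using 1 uM ATP and 100 uM RS repeat peptide over one hour. Produced ADP displaces a fluorescent tracer from antibody, lowering polarization.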

[14] = molecular target: Ubiquitin carboxyl-terminal hydrolase 1 (Homo sapiens) (UniProt O94782); assay: Inhibitors of USP1/UAF1: Pilot qHTS (AID 504865); conditions: purified USP1/UAF1, Ub-rhodamine cleavage fluorescence; series mostly up to 54.9 µM;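 also: rhodamine fluorescence freed from ubiquitin-rhodamine substrate followed over time; top concentration of the series differs between compounds; % is scaled to controls: 0 for no effect and ±100 for the full control effect; nearly all actives have a fitted effect of over 35% in size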
Sequence of Ubiquitin carboxyl-terminal hydrolase 1 (Homo sapiens) (O94782 whole entry, looked up): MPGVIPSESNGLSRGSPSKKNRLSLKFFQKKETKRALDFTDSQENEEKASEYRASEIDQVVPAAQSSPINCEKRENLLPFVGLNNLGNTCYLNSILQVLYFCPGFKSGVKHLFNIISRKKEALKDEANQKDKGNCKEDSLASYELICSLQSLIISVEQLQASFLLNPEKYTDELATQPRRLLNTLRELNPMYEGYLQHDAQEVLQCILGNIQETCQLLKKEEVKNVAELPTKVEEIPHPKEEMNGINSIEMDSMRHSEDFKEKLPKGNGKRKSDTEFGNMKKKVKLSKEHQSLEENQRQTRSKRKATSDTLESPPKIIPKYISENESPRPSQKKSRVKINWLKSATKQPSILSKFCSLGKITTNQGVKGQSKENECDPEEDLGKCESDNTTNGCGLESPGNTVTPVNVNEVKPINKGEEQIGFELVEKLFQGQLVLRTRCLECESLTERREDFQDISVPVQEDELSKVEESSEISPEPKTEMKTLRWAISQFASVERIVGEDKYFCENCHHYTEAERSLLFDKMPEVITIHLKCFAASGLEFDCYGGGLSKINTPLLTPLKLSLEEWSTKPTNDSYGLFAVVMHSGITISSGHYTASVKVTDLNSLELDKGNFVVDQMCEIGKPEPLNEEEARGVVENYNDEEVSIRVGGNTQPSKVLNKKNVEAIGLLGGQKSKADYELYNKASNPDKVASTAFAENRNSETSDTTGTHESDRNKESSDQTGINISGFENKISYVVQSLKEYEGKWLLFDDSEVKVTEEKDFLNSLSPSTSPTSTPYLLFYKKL
Procedure, shortened: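 Kinetic fluorescence assay: 1nM USP1/UAF1, 15 min compound preincubation, then 150nM Ub-Rho; 480/540 nm.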

[15] = Primary qHTS for small molecule stabilizers of the endoplasmic reticulum resident proteome: Secreted ER Calcium Modulated Protein (SERCaMP) assay (AID 1508630); conditions: SH-SY5Y GLuc-SERCaMP (Gaussia luciferase released on ER calcium loss) secretion, thapsigargin, luminescence; series mostly up to 38.4 µM; also: % is scaled to controls: 0 for no effect and ±100 for the full control effect
Procedure, shortened: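 The SH-SY5Y reporter protocol was run at 3 concentrations up to 38.3 uM (primary) or 11 concentrations (follow-up): 16 h compound, 100 nM thapsigargin for 4 h, then extracellular luciferase luminescence.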

[16] = molecular target: Mitogen-activated protein kinase 10 (Mus musculus) (UniProt Q61831); assay: JNK3 AlphaScreen Assay (AID 530; active = well fitted curve in either direction with a large enough effect, not every such curve was filed as active); conditions: JNK3 lysate, c-Jun phosphorylation; series mostly up to 57.1 µM
Procedure, shortened: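 Activity was read by AlphaScreen after JNK3-containing HepG2 lysate (cytokine pre-activated) phosphorylated biotinylated GST-cJun with 10 uM ATP at room temperature. Phospho-Ser73 cJun antibody with Protein-A acceptor beads provided detection.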

[17] = molecular target: Cytochrome P450 2C19 (Homo sapiens) (UniProt P33261); assay: qHTS Assay for Inhibitors and Substrates of Cytochrome P450 2C19 (AID 899); conditions: recombinant CYP2C19, luciferin-H EGE luminescence; series mostly up to 57.1 µM; also: potency is read from the fitted curve at half-maximal effect; nearly all actives have a fitted effect of over 60% in size
Sequence of Cytochrome P450 2C19 (Homo sapiens) (P33261 whole entry, looked up): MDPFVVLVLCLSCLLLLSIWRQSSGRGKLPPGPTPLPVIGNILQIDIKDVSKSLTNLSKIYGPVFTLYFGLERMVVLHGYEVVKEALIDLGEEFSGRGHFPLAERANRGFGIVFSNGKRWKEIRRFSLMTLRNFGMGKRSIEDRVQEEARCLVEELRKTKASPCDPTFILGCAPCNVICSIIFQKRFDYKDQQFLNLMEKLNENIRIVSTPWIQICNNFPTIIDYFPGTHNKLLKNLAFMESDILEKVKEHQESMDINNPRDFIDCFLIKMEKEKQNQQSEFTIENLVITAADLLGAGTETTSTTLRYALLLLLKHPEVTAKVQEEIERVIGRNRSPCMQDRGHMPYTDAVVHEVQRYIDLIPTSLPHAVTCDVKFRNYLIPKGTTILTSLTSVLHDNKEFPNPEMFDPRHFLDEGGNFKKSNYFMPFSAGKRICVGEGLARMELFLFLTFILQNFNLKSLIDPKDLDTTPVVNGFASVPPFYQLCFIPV
Procedure, shortened: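 5 nM human CYP2C19 with 10uM Luciferin-H EGE (at KM) in 50mM KPO4, compound preincubated 10 min at 37C, then NADPH regeneration for 60 min at 37C. Luciferin read by luminescence after detection reagent; normalized to 57uM ketoconazole as full inhibition.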

[18] = qHTS Assay for Identification of Small Molecule Agonists for Hypoxia Response Element Signaling Pathway (AID 914; active = well fitted activation curve with a large enough effect in the signal ratio, with a control signal flat, not every such curve was filed as active; the % refers to the signal ratio; also: % of control where 0% means no effect); conditions: ME-180 (cervical carcinoma) HRE-bla reporter, beta-lactamase ratio, CoCl2, 17 h; activation: active compounds read high
Procedure, shortened: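 qHTS titration; ME-180 HRE-bla cells; EC50 CoCl2 co-treatment, 17 h at 37 degrees Celsius; CCF4 dye, ex 405nm, em 460nm and 530nm; %Activity from ratio; AC50.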

[19] = molecular target: Cytochrome P450 2C9 (Homo sapiens) (UniProt P11712); assay: qHTS Assay for Inhibitors and Substrates of Cytochrome P450 2C9 (AID 883); conditions: recombinant CYP2C9, luciferin-H luminescence, 60 min; series mostly up to 57.1 µM; also: potency is read from the fitted curve at half-maximal effect; nearly all actives have a fitted effect of over 60% in size
Procedure, shortened: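 Human CYP2C9 (10nM) with Luciferin-H at 100uM (its KM) in 25mM KPO4; compound preincubated 10 min at 37C, then NADPH regeneration for 60 min at 37C. Luciferin read by luminescence after detection reagent; normalized to 57uM sulphaphenazole as full inhibition.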

SMILES	Potency [1] [µM]	activity change, negative = inhibition [2] [%]	Potency [3]	activity change, negative = inhibition [4] [%]	activity, negative = inhibition [5] [%]	Potency [6] [µM]	Potency [7] [µM]	Potency [8]	Potency [9]	Potency [10]	Potency [11]	Potency [12]	Potency [13]	Potency [14]	outcome [15]	Potency [16]	Potency [17]	activation [18] [%]	Potency [19]
COc1cccc(-c2nccc(NCc3cccnc3)n2)c1	> 11.4	-20.9	0.158 µM (active)	8.95	-2.24	> 46	> 46	inactive	1.26 µM (active)	inactive	7.08 µM (active)	7.08 µM (active)	6.31 µM (active)	inactive	inactive	–	–	–	–
COc1cccc(Cn2c(=O)c(-c3ccccc3)nc3cnc(OC)nc32)c1	> 11.4	-11.6	15.8 µM (active)	-17.4	1.57	> 9.22	> 46	–	7.94 µM (active)	inactive	inactive	inactive	inactive	inactive	inactive	inactive	–	–	–
N#Cc1cccc(-c2ccc3ncnc(NC4CCNCC4)c3c2)c1	> 11.4	-6.77	15.8 µM (active)	3.08	-3.89	> 46	> 46	inactive	–	–	12.6 µM (active)	14.1 µM (active)	14.1 µM (active)	–	inactive	inactive	–	–	–
COc1ccccc1CCn1c(=O)c(-c2cccc(Cl)c2)nc2cncnc21	> 11.4	-3.94	0.316 µM (active)	-27.9	-13	> 9.22	> 46	–	6.31 µM (active)	inactive	inactive	inactive	inactive	inactive	inactive	inactive	0.251 µM (active)	-1.79	–
O=c1c(-c2ccc(F)cc2)nc2cncnc2n1-c1ccccc1	> 11.4	-2.6	7.94 µM (active)	11.8	-3.31	> 9.22	> 46	–	–	inactive	inactive	inactive	inactive	inactive	inactive	inactive	–	–	–
O=c1c(-c2cccc(Cl)c2)nc2cncnc2n1Cc1ccccc1	> 11.4	-3.36	1 µM (active)	-0.741	-3.65	> 9.22	> 46	–	–	–	inactive	inactive	inactive	inactive	inactive	inactive	–	–	1.26 µM (active)
COc1cccc(Cn2c(=O)c(-c3cn(C)c4ccccc34)nc3cncnc32)c1	> 11.4	2.97	1 µM (active)	-0.984	-0.403	> 9.22	> 46	inactive	–	inactive	inactive	inactive	inactive	inactive	inactive	inactive	–	–	–
N#Cc1cccc(-c2nccc(NCc3cccs3)n2)c1	> 11.4	-27.8	0.251 µM (active)	11.9	-14.7	> 46	> 46	–	–	inactive	7.08 µM (active)	6.31 µM (active)	8.91 µM (active)	inactive	inactive	inactive	3.98 µM (active)	–	–
COc1ccccc1CCn1c(=O)c(CCc2ccccc2)nc2cncnc21	> 11.4	-16	7.94 µM (active)	-21.1	-8.11	> 9.22	> 46	–	3.16 µM (active)	inactive	inactive	inactive	inactive	inactive	inactive	inactive	3.16 µM (active)	–	–
COc1ncc2nc(CCc3ccccc3)c(=O)n(CCc3ccccc3)c2n1	> 11.4	-0.194	3.98 µM (active)	-0.888	-1.74	> 9.22	> 46	–	3.16 µM (active)	inactive	inactive	inactive	inactive	inactive	inactive	inactive	7.94 µM (active)	–	–
O=c1cnc2cnc(Nc3ccccc3)nc2n1CCc1ccccc1	> 11.4	-13.5	3.16 µM (active)	9.72	-12.1	> 9.22	> 46	2.51 µM (active)	–	–	0.199 µM (active)	0.316 µM (active)	0.0891 µM (active)	inactive	inactive	inactive	2 µM (active)	–	–
CCNc1ncc2nc(-c3cn(C)c4ccccc34)c(=O)n(C[C@H]3CCCO3)c2n1	> 11.4	-16.7	10 µM (active)	16.3	9.05	> 9.22	> 46	–	–	–	inactive	inactive	inactive	–	inactive	inactive	–	–	–
